Assay outcomes deposited in PubChem BioAssay by National Center for Advancing Translational Sciences (NCATS).
A selection: hits, their analogues and other compounds. The true share with any hit is near 1.3%.
SARS PLP yeast = inhibitors of SARS-CoV papain-like protease in yeast; S. cerevisiae expressing SARS-CoV PLpro, growth rescue; Potency, µM (doses to about 32.9 µM), for the others: at the top dose activity, positive = growth rescue, hits mostly activators; 330,000 compounds, 0.19% hits; AID 485353; calls by dose curve; note: 0% is about no effect; nearly all actives have a fitted effect of over 55% in size
Vaccinia Venus = vaccinia inhibition (Venus reporter). Vaccinia virus Venus reporter expression, fluorescence. Potency, µM (top dose mostly 36.5 µM), for the others: top-dose activity change, negative = inhibition, hits mostly inhibitors. 330,000 compounds, 0.46% hits; calls by dose curve; tested in A549 cells; note: % is set by controls: 0 for no effect and ±100 for the full control effect; nearly all actives have a fitted effect of over 30% in size
AmpC inh no detg = AmpC beta-lactamase inhibition without detergent. 330,000 compounds, 0.52% hits. Potency, µM (series often up to 57.1 µM), for the others: top-dose activity change, negative = inhibition, usual class: inhibitors. AmpC nitrocefin hydrolysis, absorbance 480 nm, 0.0001% Triton;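 note: plate controls were no compound for no effect and no enzyme for full effect; nearly all actives have a fitted effect of over 20% in size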
Target sequence (P00811 whole entry, looked up): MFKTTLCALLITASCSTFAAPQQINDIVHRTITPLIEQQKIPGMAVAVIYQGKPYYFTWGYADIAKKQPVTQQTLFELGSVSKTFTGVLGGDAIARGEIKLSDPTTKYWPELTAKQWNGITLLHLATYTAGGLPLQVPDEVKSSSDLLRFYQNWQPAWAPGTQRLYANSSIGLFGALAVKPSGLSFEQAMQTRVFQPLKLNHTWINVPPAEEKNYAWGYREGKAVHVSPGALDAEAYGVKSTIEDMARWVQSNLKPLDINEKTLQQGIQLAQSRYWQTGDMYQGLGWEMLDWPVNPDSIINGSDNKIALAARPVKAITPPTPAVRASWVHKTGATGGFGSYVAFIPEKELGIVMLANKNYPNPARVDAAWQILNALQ
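AmpC (5.3 nM in the dispensed reagent) in 20 mM phosphate pH 7.0 with 0.01% (detergent screen) or 0.0001% Triton X-100 was preincubated with compounds for 15 min at room temperature. Nitrocefin was then added from an 800 uM solution, and hydrolysis was followed at 480 nm.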
AmpC detergent = blocks E. coli AmpC beta-lactamase in detergent assay. AmpC hydrolysis of nitrocefin, absorbance 480 nm, 0.01% Triton. Potency, µM (titrated, usually from 114 µM), for the others: at the top dose activity change, negative = inhibition, usual class: inhibitors. 370,000 compounds, 0.041% hits;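 note: 0% = no-compound wells and -100% = no-enzyme wells; nearly all actives have a fitted effect of over 25% in size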
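20 mM phosphate pH 7.0 + 0.01% (detergent screen) or 0.0001% Triton X-100; 5.3 nM AmpC reagent; cpd preinc 15 min RT; nitrocefin (800 uM stock) to start; A480 q20 s × 4 min; Activity was normalised to no-enzyme and no-compound control wells.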
AMA1-RON2 inh = inhibitors of Plasmodium falciparum AMA1-RON2 interaction. AlphaScreen AMA1-biotinylated RON2 peptide binding. AID 720542. 360,000 compounds, 0.2% hits. Potency, µM (doses to about 58.2 µM), without a hit: at the top dose activity change, negative = inhibition, actives largely listed as inhibitors;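 note: 0% = vehicle wells and -100% = peptide control; nearly all actives have a fitted effect of over 45% in size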
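AMA1 (3D7) with his tag at 25 nM final met compounds first, then biotinylated RON2 peptide at 25 nM; detection used donor plus acceptor beads, 10 µg/mL apiece, read by AlphaScreen after 30 min at room temperature.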
Vaccinia mCherry = vaccinia inhibition (mCherry reporter) | Vaccinia virus mCherry reporter infection, fluorescence | Potency, µM (top dose mostly 36.5 µM), without a hit: top-dose activity change, negative = inhibition, most hits filed as inhibitors | 310,000 compounds, 0.63% hits | AID 720579; calls by dose curve; tested in A549 cells; note: % is set by controls: 0 for no effect and ±100 for the full control effect; nearly all actives have a fitted effect of over 35% in size
The depositor's hits bear a star; i = inactive; ? = inconclusive; / = not tested or not shown; [ ] = dose if it differs, or a comment. Unless noted, calls come from the whole dose curve; as a rule, active = well fitted curve in the direction sought with a large enough effect; inconclusive = small, poorly fitted or top-dose-only effect, or another doubt; inactive = no such curve, though single readings can be large; an effect the other way counts as inactive or inconclusive. Potency is the fitted concentration of half-maximal effect.

SMILES	SARS PLP yeast	Vaccinia Venus	AmpC inh no detg	AmpC detergent	AMA1-RON2 inh	Vaccinia mCherry
NC(=S)N=Nc1c(O)[nH]c2cc(F)c(F)cc12	0%	2.2µM*	-25%	-7%	65%	3.2µM*
COc1ccc(C(=O)Nc2oc(-c3ccccc3)c(-c3ccccc3)c2C#N)cc1	3%	-6%	8.9µM*	-6%	0%	-19%
O=C(NNC(=S)NCc1ccccc1)c1ccccc1OC(F)F	?	-13%	-26%	-1%	29%	-24%
CCN(CC)CCCNc1ccc2ncn3c4ccc(O)cc4c(=O)c1c23	/	?	/	/	-27%	0.89µM*
CC(=O)N1CCc2c(sc(NC(=O)c3ccc([N+](=O)[O-])o3)c2C(N)=O)C1	/	5µM*	/	/	53%	1.8µM*
N#CC1=C2SCN(c3ccccc3)CN2C(=O)CC1c1ccccc1Cl (stereo not given)	3%	-17%	-43%	-13%	-6%	-5%
CC1CCN(S(=O)(=O)c2ccc(NC(=O)C3CSC4(C)CCC(=O)N34)cc2)CC1 (stereo not given)	-4%	-13%	14µM*	?	6%	-23%
O=C(Nc1cccc(/C=C/c2ccccn2)c1)c1ccc(-n2cncn2)c([N+](=O)[O-])c1	-1%	?	?	-9%	-6%	14µM*
Nc1nnc2c(n1)CCCC2	3%	/	0.16µM*	-1%	45%	/
Cn1c(SCC(=O)N2c3ccccc3Sc3ccc(Cl)cc32)nnc1-c1ccco1	-66%	-6%	-8%	-10%	13%	-11%
CCCC(=O)N1c2nc(C(C)C)nn2C2(CCCCC2)[C@@H]2CCCC[C@@H]21	/	-23%	/	14%	/	-17%
Nc1ccc(C(=O)OCCCc2nc3cc4ccccc4cc3[nH]2)cc1	-1%	/	-29%	-12%	-7%	/
Cc1cccc(CNC(=O)c2cnn(-c3nccc(-c4cccs4)n3)c2C(C)C)n1	/	-13%	/	/	/	-23%
OCc1ccnc2c(O)cccc12	13%	/	2%	-13%	11µM*	/
O=[N+]([O-])c1ccc(O)c(C2=NNC(c3ccccc3F)C2)c1 (stereo not given)	-2%	11µM*	-23%	3%	64%	?
COc1cc(/C=C2\CCC/C(=C\c3ccc(O)c(OC)c3)C2=O)ccc1O	-11%	?	-11%	?	-8%	6.3µM*
Cc1ccc(-c2nc3ccc(NS(=O)(=O)c4ccccc4)cc3[nH]2)o1	1%	-25%	-46%	-1%	-7%	-15%
NNc1ccc2c(C(F)(F)F)cc(C(F)(F)F)nc2n1	1%	-5%	-2%	4%	100%	-6%
O=C(O)CC(CNS(=O)(=O)c1ccccc1)c1ccccc1 (stereo not given)	6%	-7%	2.5µM*	?	0%	18%
NC(=O)c1c(NC(=O)COC(=O)c2ccc(O)c(Cl)c2)sc2c1CCCC2	2%	-8%	16µM*	/	24%	i
CN(C)Cc1nc2ccccc2c(=O)n1Cc1nc(-c2cccc([N+](=O)[O-])c2)cs1	-3%	-15%	20%	4%	-4%	-11%
N#CC1=C(N)OC2=C(CC/C2=C\c2ccccc2Cl)C1c1ccccc1Cl (stereo not given)	3%	?	-57%	-3%	-3%	?
Cc1ccc(/C=C2\SC(=S)N(/N=C/c3cc([N+](=O)[O-])ccc3O)C2=O)o1	3%	12%	-54%	-4%	11%	-2%
CCC1CN(CCNC(=O)c2ccnc(Cl)c2)Cc2cc(OC)ccc2O1 (stereo not given)	/	-4%	/	/	/	-6%
Cc1nc(NCC(=O)c2c[nH]c3ccccc23)sc1C	/	-27%	/	/	/	-21%
SMILES	SARS PLP yeast	Vaccinia Venus	AmpC inh no detg	AmpC detergent	AMA1-RON2 inh	Vaccinia mCherry
C(=Cc1c[nH]c2ccccc12)c1ccc2ccccc2n1	/	-10%	/	/	19%	0.71µM*
CN(C)c1ccc(CNC(=O)c2cccc(NC(=O)N3CCSc4ncccc43)c2)cc1	/	-3%[7.34 µM]	/	14%	/	-3%[7.34 µM]
Cc1ccc(Cl)cc1-c1ccc(C=Nc2ccc(N3CCOCC3)cc2)o1	-15%	1%	47%	?	11µM*	7%
CCC1(C2CCN(C(=O)c3ccccc3C)CC2)NC(=O)N(CCc2scnc2C)C1=O (stereo not given)	/	-5%	/	/	/	-10%
CCCCCn1c(=N)n(CC(O)COc2cccc(C)c2)c2ccccc21 (stereo not given)	/	10µM*	/	15%	/	10µM*
Cc1ccc(Nc2nc(NCc3ccco3)c3ccccc3n2)cc1	-7%	11µM*	-30%	1%	-26%	?
CC(C)C[C@H](CO)Nc1nc(Nc2cccc(Cl)c2)c2ncn(C(C)C)c2n1	-4%	?	65%	-9%	-13%	?
CCOc1ccc2nc3cc(NCc4ccc(OC)cc4)ccc3c(N)c2c1	-2%	/	-22%	-10%	0%	/
O=c1nc(N/N=C/c2ccccn2)cn[nH]1	-25%	?	-16%	5%	-15%	4µM*
O=C(NCc1ccco1)c1nc2c(nnn2Cc2ccccc2Cl)c(=O)[nH]1	9%	11µM*	-27%	-1%	19%	13µM*
O=C(CCN1CCN(C(c2ccccc2)c2ccccc2)CC1)N/N=C/c1ccc(O)cc1	2%	-10%	-20%	-8%	0%	-9%
CCOc1ccc(Nc2oc(-c3ccco3)nc2C#N)cc1	-10%	?	-28%	-12%	-3%	/
CCCCC1(CCCC)C(=O)NC(=Nc2cccc(C)c2)NC1=O	-11%	10µM*	-50%	1%	52%	?
O=C(NCCc1nnc2n1CCN(Cc1ccc(F)c(F)c1)CC2)c1ccoc1	/	-7%	/	/	/	-9%
NNC(=O)CSc1c(-c2cccs2)[nH]c2ccccc12	6%	-15%	14µM*	?	15%	-6%
O=C(O)CN1C(=O)/C(=C\c2cc(Br)ccc2OCc2ccc([N+](=O)[O-])cc2)SC1=S	2%	/	20µM*	-4%	2%	/
COc1cc(=O)n2c(c1C(=O)N(C)Cc1nonc1C)CCN(Cc1ccccc1F)CC2	/	1%	/	/	/	-2%
O=C(NCc1ccco1)/C(=C\c1cccnc1)NC(=O)c1ccccc1F	7%	-12%	10%	4%	0%	-5%
COc1cc(Cl)c(C)cc1N1C(=O)[C@@H]2C[C@H]1CN2Cc1ccccn1	/	-2%	/	/	/	-8%
O=C1c2ccccc2C(=O)N1CCCC[C@]12Cc3ccccc3C(O1)c1c(c3ccccc3oc1=O)O2	-5%[6.58 µM]	/	2.8µM*	?	/	/
N#CC1=C(N)OC2=C(CC/C2=C\c2ccccc2)C1c1ccccc1 (stereo not given)	-2%	8%	11µM*	5%	17%	-11%
